Consider one sequence from PMC7862700, “An all-to-all approach to the identification of sequence-specific readers for epigenetic DNA modifications on cytosine”.

Common to all, as to experiment: DAPPL (digital affinity profiling via proximity ligation, sequencing); 10 mM Tris-HCl pH 7.5, 50 mM NaCl, 1 mM DTT, 4% glycerol, room temperature, 30 min; GST-TFs on glutathione beads, 16-mer random dsDNA library, 0.1% formaldehyde crosslink after washing; high values mean tight binding
The target of one assay is T1, FLI1 (Homo sapiens, UniProt Q01543 1-452).
T1 sequence: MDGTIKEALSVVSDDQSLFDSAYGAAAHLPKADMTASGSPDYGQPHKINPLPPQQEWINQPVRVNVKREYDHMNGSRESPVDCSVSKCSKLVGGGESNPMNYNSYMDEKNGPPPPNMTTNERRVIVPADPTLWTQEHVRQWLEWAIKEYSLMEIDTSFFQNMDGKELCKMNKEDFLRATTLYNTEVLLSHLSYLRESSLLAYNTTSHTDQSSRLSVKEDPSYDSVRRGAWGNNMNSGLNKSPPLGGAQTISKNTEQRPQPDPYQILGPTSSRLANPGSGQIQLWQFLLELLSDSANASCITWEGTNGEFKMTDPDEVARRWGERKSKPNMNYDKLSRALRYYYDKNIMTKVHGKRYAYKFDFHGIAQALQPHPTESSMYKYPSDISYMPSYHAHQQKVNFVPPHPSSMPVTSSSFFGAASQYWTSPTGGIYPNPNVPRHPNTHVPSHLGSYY
Conditions: protein: recombinant; tags: N-terminal GST; dsDNA, one strand shown. In outline:
(§1)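 Sequencing on an Illumina NextSeq500 followed washing, crosslinking with 0.1% formaldehyde, proximity ligation (BsaI/T4 ligase, 1 h, 37 °C) and PCR amplification of pools that had been incubated for 30 min at room temperature with 200 nmole of a random double-stranded 16-mer DNA library in Tris/NaCl/DTT/glycerol buffer. Each pool held DNA-barcoded human transcription factors, expressed in yeast as GST fusions and captured on glutathione beads, plus a tag-only sample. Binding signal is a hexamer's read frequency for a factor divided by its frequency in the tag-only sample.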

The target in a further assay is T2, ELK1 (Homo sapiens, UniProt P19419 1-428).
T2 sequence: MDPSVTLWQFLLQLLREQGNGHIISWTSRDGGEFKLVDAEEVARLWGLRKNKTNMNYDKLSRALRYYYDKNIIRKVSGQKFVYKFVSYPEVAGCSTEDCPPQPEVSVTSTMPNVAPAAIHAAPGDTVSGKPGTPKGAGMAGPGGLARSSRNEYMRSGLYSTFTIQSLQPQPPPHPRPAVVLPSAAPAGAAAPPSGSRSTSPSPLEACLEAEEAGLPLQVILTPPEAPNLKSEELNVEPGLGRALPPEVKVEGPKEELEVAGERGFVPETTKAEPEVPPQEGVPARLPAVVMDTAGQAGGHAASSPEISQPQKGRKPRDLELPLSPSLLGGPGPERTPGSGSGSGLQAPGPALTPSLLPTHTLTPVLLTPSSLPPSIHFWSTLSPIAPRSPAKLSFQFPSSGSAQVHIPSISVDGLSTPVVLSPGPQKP
As to conditions: protein: recombinant; tags: N-terminal GST; dsDNA, one strand shown. The essentials:
as §1

Another assay has as its target T3, GABPA (Homo sapiens, UniProt Q06546 1-454).
T3 sequence: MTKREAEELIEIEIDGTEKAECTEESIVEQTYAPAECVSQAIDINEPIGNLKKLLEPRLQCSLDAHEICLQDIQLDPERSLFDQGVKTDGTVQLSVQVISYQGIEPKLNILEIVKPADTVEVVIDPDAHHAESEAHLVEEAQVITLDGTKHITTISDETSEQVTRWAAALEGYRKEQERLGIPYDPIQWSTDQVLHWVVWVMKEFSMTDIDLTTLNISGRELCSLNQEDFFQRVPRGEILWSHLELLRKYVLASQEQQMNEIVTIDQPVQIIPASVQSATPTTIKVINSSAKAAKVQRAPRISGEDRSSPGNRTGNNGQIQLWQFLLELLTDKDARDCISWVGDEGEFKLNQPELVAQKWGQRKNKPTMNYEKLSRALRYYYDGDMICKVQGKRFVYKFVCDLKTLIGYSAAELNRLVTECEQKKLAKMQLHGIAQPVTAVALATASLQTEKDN
As to conditions: protein: recombinant; tags: N-terminal GST; dsDNA, one strand shown. In outline:
as §1

A further assay addresses T4, ERG (Homo sapiens, UniProt P11308 1-479).
T4 sequence: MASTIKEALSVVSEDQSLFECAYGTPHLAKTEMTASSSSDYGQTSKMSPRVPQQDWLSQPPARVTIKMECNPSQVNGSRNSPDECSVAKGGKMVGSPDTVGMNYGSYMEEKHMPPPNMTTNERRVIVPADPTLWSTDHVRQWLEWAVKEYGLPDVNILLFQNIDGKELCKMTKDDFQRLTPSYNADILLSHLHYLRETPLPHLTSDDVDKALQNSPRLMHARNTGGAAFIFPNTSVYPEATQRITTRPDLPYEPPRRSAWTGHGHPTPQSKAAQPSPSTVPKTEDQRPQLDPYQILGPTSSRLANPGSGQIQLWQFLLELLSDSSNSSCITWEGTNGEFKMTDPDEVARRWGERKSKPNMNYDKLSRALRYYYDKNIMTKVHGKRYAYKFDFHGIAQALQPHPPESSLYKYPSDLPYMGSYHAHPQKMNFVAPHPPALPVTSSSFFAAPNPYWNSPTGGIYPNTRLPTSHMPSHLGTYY
Conditions: protein: recombinant; tags: N-terminal GST; dsDNA, one strand shown. The essentials: as §1

For the next assay, the target named is ELF1 (Homo sapiens, UniProt P32519 1-619). Conditions: protein: recombinant; tags: N-terminal GST; dsDNA, one strand shown. In outline: as §1
ELF1, sequence (P32519 whole entry): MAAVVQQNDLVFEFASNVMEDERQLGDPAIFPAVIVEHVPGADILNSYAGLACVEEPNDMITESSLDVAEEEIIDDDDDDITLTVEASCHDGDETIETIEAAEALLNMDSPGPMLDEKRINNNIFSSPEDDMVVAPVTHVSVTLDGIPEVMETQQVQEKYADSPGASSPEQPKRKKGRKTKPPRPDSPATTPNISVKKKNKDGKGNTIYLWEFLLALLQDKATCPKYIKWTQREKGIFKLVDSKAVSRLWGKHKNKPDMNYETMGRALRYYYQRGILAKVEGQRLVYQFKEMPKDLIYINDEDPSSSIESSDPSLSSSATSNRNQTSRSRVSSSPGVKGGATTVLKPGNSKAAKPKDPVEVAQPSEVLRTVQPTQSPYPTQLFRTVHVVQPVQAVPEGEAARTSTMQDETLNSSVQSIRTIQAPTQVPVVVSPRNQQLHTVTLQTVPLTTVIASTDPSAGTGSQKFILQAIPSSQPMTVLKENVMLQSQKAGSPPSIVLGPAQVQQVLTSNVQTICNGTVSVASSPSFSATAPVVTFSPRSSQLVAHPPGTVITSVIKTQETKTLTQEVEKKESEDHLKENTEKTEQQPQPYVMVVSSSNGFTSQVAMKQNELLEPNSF
The next assay deals with T5, EHF (Homo sapiens, UniProt Q9NZC4 1-300).
T5 sequence: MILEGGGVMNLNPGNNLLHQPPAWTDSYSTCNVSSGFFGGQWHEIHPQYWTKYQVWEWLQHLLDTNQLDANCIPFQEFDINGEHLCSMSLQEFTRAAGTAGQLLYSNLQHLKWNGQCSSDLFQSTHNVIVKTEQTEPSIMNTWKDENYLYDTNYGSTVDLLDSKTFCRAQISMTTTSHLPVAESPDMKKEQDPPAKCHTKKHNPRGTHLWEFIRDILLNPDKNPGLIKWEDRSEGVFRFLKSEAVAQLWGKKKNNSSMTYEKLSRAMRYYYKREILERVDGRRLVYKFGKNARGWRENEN
Conditions: protein: recombinant; tags: N-terminal GST; dsDNA, one strand shown. The essentials: as §1

In a further assay the target is SPI1 (Homo sapiens, UniProt P17947 1-270). Conditions: protein: recombinant; tags: N-terminal GST; dsDNA, one strand shown. In outline:
as §1

A further assay has as its target SPIB (Homo sapiens, UniProt Q01892 1-262). As to conditions: protein: recombinant; tags: N-terminal GST; dsDNA, one strand shown. The essentials:
as §1

The next assay concerns the target T6, ELK3 (Homo sapiens, UniProt P41970 1-407).
T6 sequence: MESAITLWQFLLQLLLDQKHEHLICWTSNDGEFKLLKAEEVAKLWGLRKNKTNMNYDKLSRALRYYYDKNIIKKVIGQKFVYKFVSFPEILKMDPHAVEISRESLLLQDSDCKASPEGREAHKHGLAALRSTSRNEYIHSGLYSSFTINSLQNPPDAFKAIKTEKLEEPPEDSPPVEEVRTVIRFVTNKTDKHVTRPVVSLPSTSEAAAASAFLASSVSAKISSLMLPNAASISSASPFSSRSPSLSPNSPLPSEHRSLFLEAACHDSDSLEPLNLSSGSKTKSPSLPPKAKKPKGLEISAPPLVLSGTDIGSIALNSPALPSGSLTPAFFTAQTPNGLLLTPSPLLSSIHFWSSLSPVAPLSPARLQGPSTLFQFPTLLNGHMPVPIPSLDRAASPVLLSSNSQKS
As to conditions: protein: recombinant; tags: N-terminal GST; dsDNA, one strand shown. The essentials:
as §1

For another assay, the target named is T7, FEV (Homo sapiens, UniProt Q99581 1-238).
T7 sequence: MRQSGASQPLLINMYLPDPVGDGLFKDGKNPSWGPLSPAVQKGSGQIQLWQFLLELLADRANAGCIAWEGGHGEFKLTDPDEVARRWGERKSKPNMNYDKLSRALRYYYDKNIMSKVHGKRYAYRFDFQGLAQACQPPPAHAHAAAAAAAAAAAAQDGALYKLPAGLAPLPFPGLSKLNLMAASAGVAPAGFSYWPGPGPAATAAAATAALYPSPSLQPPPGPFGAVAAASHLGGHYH
As to conditions: protein: recombinant; tags: N-terminal GST; dsDNA, one strand shown. In outline: as §1

A further assay deals with ETV5 (Homo sapiens, UniProt P41161 1-510). Conditions: protein: recombinant; tags: N-terminal GST; dsDNA, one strand shown. The essentials:
as §1

Another assay addresses HSF1 (Homo sapiens, UniProt Q00613 1-529). As to conditions: protein: recombinant; tags: N-terminal GST; chain copies: 3; dsDNA, one strand shown. In outline:
as §1

The target of a further assay is T8, SPIC (Homo sapiens, UniProt Q8N5J4 1-248).
T8 sequence: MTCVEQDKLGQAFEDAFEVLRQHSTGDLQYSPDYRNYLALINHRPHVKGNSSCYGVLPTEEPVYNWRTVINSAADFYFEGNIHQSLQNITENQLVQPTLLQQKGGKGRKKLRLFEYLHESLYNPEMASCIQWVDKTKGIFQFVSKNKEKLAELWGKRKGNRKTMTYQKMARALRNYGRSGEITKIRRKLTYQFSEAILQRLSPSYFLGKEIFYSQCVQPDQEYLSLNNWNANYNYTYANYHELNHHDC
As to conditions: protein: recombinant; tags: N-terminal GST; dsDNA, one strand shown. The essentials:
as §1

Another assay deals with ELF4 (Homo sapiens, UniProt Q99607 1-663). Conditions: protein: recombinant; tags: N-terminal GST; dsDNA, one strand shown. In outline:
as §1

The target in another assay is T9, ELK4 (Homo sapiens, UniProt P28324-2 1-405).
T9 sequence: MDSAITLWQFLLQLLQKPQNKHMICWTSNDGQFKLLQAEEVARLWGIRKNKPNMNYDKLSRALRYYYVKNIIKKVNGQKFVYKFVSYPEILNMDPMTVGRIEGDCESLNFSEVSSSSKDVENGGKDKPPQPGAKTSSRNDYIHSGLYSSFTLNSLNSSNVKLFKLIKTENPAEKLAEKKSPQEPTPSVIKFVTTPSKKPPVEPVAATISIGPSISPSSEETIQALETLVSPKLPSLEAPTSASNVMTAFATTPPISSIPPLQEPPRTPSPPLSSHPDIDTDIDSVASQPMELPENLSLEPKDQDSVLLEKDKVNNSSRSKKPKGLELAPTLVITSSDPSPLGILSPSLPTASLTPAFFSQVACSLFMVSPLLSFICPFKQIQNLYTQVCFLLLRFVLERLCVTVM
Conditions: protein: recombinant; tags: N-terminal GST; dsDNA, one strand shown. In outline: as §1

Another assay deals with T10, ETV2 (Homo sapiens, UniProt O00321 1-342).
T10 sequence: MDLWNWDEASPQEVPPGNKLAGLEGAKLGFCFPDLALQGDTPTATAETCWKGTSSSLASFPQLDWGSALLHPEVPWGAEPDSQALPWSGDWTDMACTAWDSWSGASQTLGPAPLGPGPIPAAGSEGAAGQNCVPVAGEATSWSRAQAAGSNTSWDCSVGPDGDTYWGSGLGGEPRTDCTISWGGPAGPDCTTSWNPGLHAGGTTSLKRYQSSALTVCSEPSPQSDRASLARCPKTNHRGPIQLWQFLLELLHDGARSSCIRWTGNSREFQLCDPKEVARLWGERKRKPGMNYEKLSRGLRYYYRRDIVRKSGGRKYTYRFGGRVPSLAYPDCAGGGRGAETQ
As to conditions: protein: recombinant; tags: N-terminal GST; dsDNA, one strand shown. The essentials:
as §1

For the next assay, the target named is CRX (Homo sapiens, UniProt O43186 1-299). As to conditions: protein: recombinant; tags: N-terminal GST; dsDNA, one strand shown. The essentials:
as §1

The next assay concerns the target ETV1 (Homo sapiens, UniProt P50549 1-477). As to conditions: protein: recombinant; tags: N-terminal GST; dsDNA, one strand shown. The essentials:
as §1

SPIB, sequence (Q01892 whole entry): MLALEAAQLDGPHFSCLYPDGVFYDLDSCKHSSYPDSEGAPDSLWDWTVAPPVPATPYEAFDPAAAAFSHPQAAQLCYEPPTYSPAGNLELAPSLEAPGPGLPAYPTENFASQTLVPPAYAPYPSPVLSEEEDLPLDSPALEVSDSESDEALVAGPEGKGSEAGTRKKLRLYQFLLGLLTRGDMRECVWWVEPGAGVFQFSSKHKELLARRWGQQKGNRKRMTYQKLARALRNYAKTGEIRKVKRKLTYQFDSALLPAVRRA
HSF1, sequence (Q00613 whole entry): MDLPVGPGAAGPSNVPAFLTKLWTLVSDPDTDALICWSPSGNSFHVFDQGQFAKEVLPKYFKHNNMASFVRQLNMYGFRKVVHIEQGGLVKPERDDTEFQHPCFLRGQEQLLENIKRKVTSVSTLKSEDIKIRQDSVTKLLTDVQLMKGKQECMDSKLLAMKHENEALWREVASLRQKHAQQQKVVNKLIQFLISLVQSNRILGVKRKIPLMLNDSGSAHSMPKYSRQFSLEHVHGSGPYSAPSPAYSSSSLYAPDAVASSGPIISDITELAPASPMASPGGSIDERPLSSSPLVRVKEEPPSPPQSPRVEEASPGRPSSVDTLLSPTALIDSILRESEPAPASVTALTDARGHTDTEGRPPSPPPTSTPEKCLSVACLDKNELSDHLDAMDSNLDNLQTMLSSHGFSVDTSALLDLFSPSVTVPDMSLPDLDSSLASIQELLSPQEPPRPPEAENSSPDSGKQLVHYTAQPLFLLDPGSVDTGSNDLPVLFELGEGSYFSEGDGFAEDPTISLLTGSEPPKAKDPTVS
ELF4, sequence (Q99607 whole entry): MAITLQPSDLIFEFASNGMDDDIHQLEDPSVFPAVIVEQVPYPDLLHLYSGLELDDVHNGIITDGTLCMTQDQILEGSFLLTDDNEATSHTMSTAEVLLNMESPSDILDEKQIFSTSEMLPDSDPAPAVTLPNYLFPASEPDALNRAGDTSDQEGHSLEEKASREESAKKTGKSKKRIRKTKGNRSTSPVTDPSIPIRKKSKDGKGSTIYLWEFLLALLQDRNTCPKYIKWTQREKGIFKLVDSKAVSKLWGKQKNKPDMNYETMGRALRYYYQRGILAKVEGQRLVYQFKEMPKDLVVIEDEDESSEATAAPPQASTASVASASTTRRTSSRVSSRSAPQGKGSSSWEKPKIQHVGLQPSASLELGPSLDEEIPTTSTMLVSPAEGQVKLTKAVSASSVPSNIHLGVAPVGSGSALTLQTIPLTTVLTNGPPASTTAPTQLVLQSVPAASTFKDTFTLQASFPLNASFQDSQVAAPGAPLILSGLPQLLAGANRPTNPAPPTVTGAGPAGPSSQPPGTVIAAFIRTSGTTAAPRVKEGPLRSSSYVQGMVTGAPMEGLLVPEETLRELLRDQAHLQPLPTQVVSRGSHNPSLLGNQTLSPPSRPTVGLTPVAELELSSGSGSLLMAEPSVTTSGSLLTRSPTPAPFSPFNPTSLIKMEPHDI
ETV1, sequence (P50549 whole entry): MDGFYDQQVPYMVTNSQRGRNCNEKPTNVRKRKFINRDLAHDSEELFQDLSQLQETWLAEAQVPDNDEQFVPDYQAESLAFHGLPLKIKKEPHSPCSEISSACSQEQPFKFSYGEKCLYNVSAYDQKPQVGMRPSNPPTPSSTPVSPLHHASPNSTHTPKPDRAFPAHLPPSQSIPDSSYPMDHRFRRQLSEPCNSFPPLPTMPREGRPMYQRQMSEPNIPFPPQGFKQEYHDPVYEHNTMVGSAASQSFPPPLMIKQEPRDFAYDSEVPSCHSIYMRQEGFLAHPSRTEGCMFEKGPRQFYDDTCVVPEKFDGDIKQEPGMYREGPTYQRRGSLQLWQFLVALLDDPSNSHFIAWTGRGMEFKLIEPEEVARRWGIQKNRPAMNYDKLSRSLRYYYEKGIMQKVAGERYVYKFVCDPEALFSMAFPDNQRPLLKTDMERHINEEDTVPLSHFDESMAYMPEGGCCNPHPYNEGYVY
CRX, sequence (O43186 whole entry): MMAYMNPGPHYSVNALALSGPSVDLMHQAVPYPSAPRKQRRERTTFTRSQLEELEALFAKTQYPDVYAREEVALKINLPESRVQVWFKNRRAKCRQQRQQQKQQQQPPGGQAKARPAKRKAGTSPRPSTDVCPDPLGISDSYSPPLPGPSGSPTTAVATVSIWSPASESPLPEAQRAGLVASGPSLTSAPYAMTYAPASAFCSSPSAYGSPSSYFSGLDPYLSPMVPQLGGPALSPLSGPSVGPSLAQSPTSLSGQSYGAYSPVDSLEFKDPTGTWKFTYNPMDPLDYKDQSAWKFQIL
ETV5, sequence (P41161 whole entry): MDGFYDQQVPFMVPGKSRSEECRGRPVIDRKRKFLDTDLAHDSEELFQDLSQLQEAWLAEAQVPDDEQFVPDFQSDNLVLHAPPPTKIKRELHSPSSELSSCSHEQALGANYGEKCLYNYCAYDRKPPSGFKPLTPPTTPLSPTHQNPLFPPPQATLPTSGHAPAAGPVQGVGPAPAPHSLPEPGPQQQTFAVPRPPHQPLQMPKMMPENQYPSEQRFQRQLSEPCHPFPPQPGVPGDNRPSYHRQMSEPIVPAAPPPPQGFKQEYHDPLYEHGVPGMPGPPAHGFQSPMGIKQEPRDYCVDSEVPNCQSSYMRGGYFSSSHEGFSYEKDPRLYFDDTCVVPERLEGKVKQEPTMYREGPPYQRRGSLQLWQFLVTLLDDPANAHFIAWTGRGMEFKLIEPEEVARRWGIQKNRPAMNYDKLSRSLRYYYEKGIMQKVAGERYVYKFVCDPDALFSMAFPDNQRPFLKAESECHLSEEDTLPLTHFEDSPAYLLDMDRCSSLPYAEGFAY

For ACTCGA, the binding signal with FLI1 was 1.35 fold enrichment (6-mer frequency, TF over GST control); with ELK1, 1.48 fold enrichment (6-mer frequency, TF over GST control); in the assay with GABPA it was 1.44 fold enrichment (6-mer frequency, TF over GST control); with ERG, 1.22 fold enrichment (6-mer frequency, TF over GST control); with ELF1, 1.49 fold enrichment (6-mer frequency, TF over GST control); with EHF it was 1.14 fold enrichment (6-mer frequency, TF over GST control). Also, the binding signal was 1.26 fold enrichment (6-mer frequency, TF over GST control) with SPI1; 1.24 fold enrichment (6-mer frequency, TF over GST control) with SPIB; 1.27 fold enrichment (6-mer frequency, TF over GST control) in the assay with ELK3; 1.29 fold enrichment (6-mer frequency, TF over GST control) with FEV; 1.27 fold enrichment (6-mer frequency, TF over GST control) with ETV5; 1.99 fold enrichment (6-mer frequency, TF over GST control) with HSF1. Besides, the binding signal in the assay with SPIC is 1.51 fold enrichment (6-mer frequency, TF over GST control); with ELF4, 1.31 fold enrichment (6-mer frequency, TF over GST control); with ELK4, 1.35 fold enrichment (6-mer frequency, TF over GST control); with ETV2, 1.46 fold enrichment (6-mer frequency, TF over GST control); with CRX it was 1.37 fold enrichment (6-mer frequency, TF over GST control); with ETV1, 1.33 fold enrichment (6-mer frequency, TF over GST control).
